Results reported in PubChem BioAssay AID1159580 (chemical genetic matrix, 2015).
Out of some 5,500 compounds screened, about 2,000 (36%) were called active. Another 18% or so got no clear call; they are omitted. No stated cut-off is given here; in the data, active means normalized growth mostly below about 0.91 (no sharp cut-off); inconclusive means no clear call, values can overlap the other calls; inactive means mostly above about 0.92. Some of the results follow.

Test: chemical genetic growth profiling, strain panel (AID 1159580);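 further: tested at 20 µM; growth read once vehicle control cultures reached saturation at 30 °C; 1 = growth at the plate median or of vehicle wells; lower values mean less growth of the strain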
Conditions: growth OD
[1] = S. cerevisiae deletion strains, locus YAL013W, strain DEP1, active compounds read low
[2] = S. cerevisiae deletion strains, locus YDR150W, strain NUM1, active compounds read low
[3] = S. cerevisiae deletion strains, locus YGR078C, strain PAC10, active compounds read low
[4] = S. cerevisiae deletion strains, locus YHR030C, strain SLT2, active compounds read low
[5] = S. cerevisiae deletion strains, locus YNL322C, strain KRE1, active compounds read low
[6] = S. cerevisiae deletion strains, locus YPL055C, strain LGE1, active compounds read low
[7] = S. cerevisiae deletion strains, locus YAL040C, strain CLN3, active compounds read low
[8] = S. cerevisiae deletion strains, locus YCL061C, strain MRC1 (second series), active compounds read low
[9] = S. cerevisiae deletion strains, locus YDR363W, strain ESC2, active compounds read low
[10] = S. cerevisiae deletion strains, locus YER002W, strain NOP16, active compounds read low
[11] = S. cerevisiae deletion strains, locus YNL128W, strain TEP1, active compounds read low
[12] = S. cerevisiae deletion strains, locus YNL175C, strain NOP13, active compounds read low
[13] = S. cerevisiae deletion strains, locus YNL197C, strain WHI3, active compounds read low
[14] = S. cerevisiae deletion strains, locus YNL224C, strain SQS1, active compounds read low
[15] = S. cerevisiae deletion strains, locus YOR083W, strain WHI5 (second series), active compounds read low

Measured: normalized growth

c1ccc(-c2csc(-c3cccnc3)n2)cc1
inactive: S. cerevisiae deletion strains, locus YDL101C, strain DUN1, active compounds read low 0.912 | S. cerevisiae deletion strains, locus YDL134C, strain PPH21, active compounds read low 0.954 | [2] 0.946 | S. cerevisiae deletion strains, locus YHR087W, strain rtc3, active compounds read low 0.938 | S. cerevisiae deletion strains, locus YJR043C, strain POL32, active compounds read low 0.935 | S. cerevisiae strains, strain wild type, active compounds read low 0.949
active: [1] 0.872 | S. cerevisiae deletion strains, locus YBR229C, strain ROT2, active compounds read low 0.886 | S. cerevisiae deletion strains, locus YCL061C, strain MRC1, active compounds read low 0.853 | S. cerevisiae deletion strains, locus YEL061C, strain CIN8, active compounds read low 0.793 | [3] 0.9 | [4] 0.132 | S. cerevisiae deletion strains, locus YJR075W, strain HOC1, active compounds read low 0.855 | S. cerevisiae deletion strains, locus YKL190W, strain CNB1, active compounds read low 0.853 | S. cerevisiae deletion strains, locus YLR039C, strain RIC1, active compounds read low 0.557 | S. cerevisiae deletion strains, locus YLR058C, strain SHM2 (second series), active compounds read low 0.908 | S. cerevisiae deletion strains, locus YLR085C, strain ARP6, active compounds read low 0.275 | S. cerevisiae deletion strains, locus YLR262C, strain YPT6, active compounds read low 0.432 | S. cerevisiae deletion strains, locus YML094W, strain GIM5, active compounds read low 0.772 | S. cerevisiae deletion strains, locus YMR219W, strain ESC1, active compounds read low 0.892 | S. cerevisiae deletion strains, locus YMR263W, strain SAP30, active compounds read low 0.873 | S. cerevisiae deletion strains, locus YNL153C, strain GIM3, active compounds read low 0.887 | S. cerevisiae deletion strains, locus YNL298W, strain CLA4 (second series), active compounds read low 0.74 | [5] 0.94 | S. cerevisiae deletion strains, locus YNR030W, strain Alg12, active compounds read low 0.857 | [6] 0.717 | S. cerevisiae deletion strains, locus YPL241C, strain CIN2, active compounds read low 0.855 | S. cerevisiae deletion strains, locus YPR135W, strain CTF4, active compounds read low 0.377

c1cncc(C2=NCCC2)c1
inactive: [4] 1.02 | S. cerevisiae deletion strains, locus YHR079C, strain IRE1, active compounds read low 1.01 | S. cerevisiae deletion strains, locus YJL095W, strain BCK1, active compounds read low 1.02 | S. cerevisiae deletion strains, locus YJR066W, strain TOR1, active compounds read low 0.938 | S. cerevisiae deletion strains, locus YLR113W, strain HOG1, active compounds read low 0.905 | S. cerevisiae deletion strains, locus YNL183C, strain NPR1, active compounds read low 0.952 | S. cerevisiae deletion strains, locus YOR231W, strain MKK1, active compounds read low 1.01 | S. cerevisiae deletion strains, locus YPL256C, strain CLN2, active compounds read low 0.99

CNc1ccc2oc(C[C@H]3O[C@@]4(CC[C@H]3C)O[C@H]([C@H](C)C(=O)c3ccc[nH]3)[C@H](C)C[C@H]4C)nc2c1C(=O)O
active: [12] 0.907 | [13] 0.853
inactive: [1] 0.976 | [7] 0.929 | [8] 0.951 | [9] 0.928 | [10] 0.997 | [11] 0.98 | [14] 0.924 | [15] 0.906

CCCCCC(O)c1cccc(OCc2ccc3ccccc3n2)c1 (configuration not stated)
inactive: [1] 0.958 | [7] 0.958 | [8] 0.984 | [2] 1 | [9] 0.976 | [10] 1.01 | [3] 0.982 | S. cerevisiae deletion strains, locus YGR229C, strain SMI1, active compounds read low 0.942 | S. cerevisiae deletion strains, locus YMR307W, strain GAS1, active compounds read low 0.996 | [11] 1 | [12] 0.995 | [13] 0.995 | [14] 0.99 | [5] 0.972 | [15] 0.873 | [6] 0.973
